In the library only some 6.8% were active in any assay of this set; here they are far more common.
Pf Dd2 inh: P. falciparum Dd2 growth inhibition; SYBR Green, 72 h; hits give low values; activity change, % at 10 µM; AID 1159554; 2.3% of 94,000 active; in the data active means activity change below about -80%; inconclusive means no clear call, values can overlap the other calls
T cruzi growth-1: blocks T. cruzi growth in NIH3T3 culture; 5.9% of 77,000 active; T. cruzi beta-gal in NIH3T3, GalScreen luminescence, 90 h; AID 624255; inhibition, % at 8.34 µM;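 active means mean inhibition above about 93%, with at least 55% of replicates each passing it, limit read from the data, passing the limit was not always enough; inconclusive means only one of those two conditions holds; inactive means neither condition holds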
C diff HTS: blocks growth of Clostridium difficile; Clostridium difficile clinical isolate growth, OD600, 24 h; hits give low values; growth activity, negative = inhibition, % at 16 µg/mL (by protocol); 0.25% of 86,000 active;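 active means mean growth activity at or below -80% and every replicate also at or below -80%; inconclusive means mean at or below -80% but some replicate above -80%; inactive means mean growth activity above -80%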;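 further: 0% = DMSO wells and -100% = levofloxacin 16 µg/mL wells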
T cruzi growth-2: inhibitors of T. cruzi proliferation; shares compounds with T cruzi growth-1; T. cruzi beta-gal in NIH3T3, GalScreen luminescence, 90 h; inhibition, % at 8.35 µM; 72% of 5,600 active;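 active means mean replicate inhibition above about 95% and at least 55% of replicates individually reaching it, limit read from the data; inconclusive means only one of the two criteria is met; inactive means neither criterion is met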
T cruzi growth-3: blocks T. cruzi growth in NIH3T3 host cells; shares compounds with T cruzi growth-1; T. cruzi beta-gal in NIH3T3, GalScreen luminescence, 90 h; inhibition, % at 2.09 µM; 21% of 5,600 active; AID 651740;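 active means mean inhibition above about 95%, with at least 55% of replicates also reaching it, limit read from the data; inconclusive means meets just one of the two conditions; inactive means meets neither condition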;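 further: plate controls were neutral control median for no effect and positive control median for full effect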
3T3 cytotox: kills mouse NIH/3T3 fibroblasts. shares compounds with T cruzi growth-1. NIH/3T3 viability, CellTiter-Glo ATP luminescence, 90 h. 14% of 5,600 active. cytotoxicity (signal decrease), % at 8.35 µM. AID 651742;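 active means mean signal decrease across replicates above about 35% based on untreated-well scatter, with enough replicates individually passing, limit read from the data; inconclusive means no rule stated though some were filed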;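 further: 0% = median of neutral control wells and 100% = median of positive control wells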
3T3 cytotox 2: cytotoxicity in mouse NIH/3T3 fibroblasts; shares compounds with T cruzi growth-1; inhibition, % at 24.9 µM; NIH/3T3 viability, CellTiter-Glo ATP luminescence, 90 h; 56% of 5,600 active;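 active means mean loss of cell viability signal at or above a set limit, and enough replicates individually reaching it; inconclusive means meets only the mean limit or only the replicate share; inactive means meets neither condition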;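 further: 0% = median of neutral control wells and 100% = median of positive control wells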
* = called active by the depositor; ? = inconclusive; / = no result given.

SMILES | Pf Dd2 inh | T cruzi growth-1 | C diff HTS | T cruzi growth-2 | T cruzi growth-3 | 3T3 cytotox | 3T3 cytotox 2
COc1cccc(NC(=O)N(C)C[C@H]2Oc3cc(C#Cc4ccc(F)cc4)ccc3S(=O)(=O)N([C@@H](C)CO)C[C@H]2C)c1 | -49 | 116* | 6 | 89 | 102* | 4 | 26
C/C=C/c1ccc([C@H]2[C@@H](CO)N[C@@H]2CN(CC)C(=O)c2ccccn2)cc1 | -12 | 94 | -3 | / | / | / | /
COc1ccccc1-c1ccc2c(c1)O[C@H](CN(C)S(=O)(=O)c1ccccc1)[C@@H](C)CN([C@H](C)CO)S2(=O)=O | -65 | 86 | 5 | / | / | / | /
CO[C@@H](CN(C)S(=O)(=O)c1ccc(Cl)cc1)[C@@H](C)CN([C@H](C)CO)S(=O)(=O)c1cccc(Cl)c1 | -40 | ? | / | 92 | 56 | 54* | 79*
COc1cccc(NC(=O)N(C)C[C@@H]2OCc3cnnn3CCCC(=O)N([C@@H](C)CO)C[C@@H]2C)c1 | 0 | 11 | / | / | / | / | /
Cc1ccc(S(=O)(=O)N(C)C[C@H]2OCCCC[C@H](C)Oc3ccc(NC(=O)NC(C)C)cc3C(=O)N([C@@H](C)CO)C[C@H]2C)cc1 | -63 | 10 | -4 | / | / | / | /
N#C[C@@H]1[C@H](c2ccc(C#CC3CC3)cc2)[C@@H](CO)N1S(=O)(=O)c1ccccc1 | -70 | ? | -3 | 103* | 109* | 8 | -4
O=S(=O)(c1ccccc1)N1CC[C@@H]2[C@H](CO)Nc3ccc(C#Cc4ccccc4F)cc3[C@@H]21 | -28 | 69 | -3 | / | / | / | /
CN1c2ccc(-c3ccccc3)cc2[C@@H]2[C@@H](CCN2C(=O)CC2CC2)[C@H]1CO | -35 | 68 | -4 | / | / | / | /
O=C(NC[C@H]1N[C@H](CO)[C@@H]1c1ccc(C2=CCCCC2)cc1)c1cccc(F)c1 | -19 | 85 | 30 | / | / | / | /
CN(C)CC#Cc1ccc([C@H]2[C@@H](CO)N3C(=O)CN(C(=O)c4cccnc4)C[C@H]23)cc1 | 14 | / | -4 | / | / | / | /
O=C(C[C@@H]1CC[C@@H](NC(=O)c2ccncc2)[C@@H](CO)O1)NCC1CC1 | / | / | 3 | / | / | / | /
COc1cccc(-c2ccc3c(c2)[C@H]2[C@H](CCN2S(=O)(=O)c2ccccc2C)[C@@H](CO)N3C)c1 | 2 | 88 | -8 | / | / | / | /
CC(C)NC(=O)N1CC[C@@H]2[C@H]1c1cc(Br)ccc1N(C)[C@@H]2CO | 5 | 9 | 48 | / | / | / | /
O=C(CC1CC1)Nc1ccc2c(c1)[C@H]1C[C@H](CC(=O)N3CCCCC3)O[C@H](CO)[C@H]1O2 | 15 | 8 | 0 | / | / | / | /
C[C@H]1CN([C@@H](C)CO)C(=O)c2cc(C#Cc3ccccc3F)cnc2O[C@@H]1CN(C)S(=O)(=O)c1ccccc1F | -44 | 115* | -11 | 111* | 76 | 26 | 43*
CC(C)CC#Cc1ccc([C@@H]2[C@@H](CO)N3CCCCN(C(=O)c4ccc5c(c4)OCO5)C[C@@H]23)cc1 | -43 | 91 | -7 | / | / | / | /
C[C@H]1CN([C@@H](C)CO)C(=O)c2cc(/C=C/c3ccccc3)cnc2O[C@@H]1CN(C)C(=O)C1CCCCC1 | -88* | 99* | -11 | 101* | 61 | 9 | ?
CO[C@@H]1CN(C)C(=O)c2ccc(NC(=O)NC(C)C)cc2OC[C@H](C)N(Cc2ccccc2)C[C@H]1C | -40 | 54 | / | / | / | / | /
C[C@@H]1CCCCO[C@H](CN(C)Cc2ccncc2)[C@@H](C)CN([C@H](C)CO)C(=O)c2cc(NS(=O)(=O)c3ccccc3)ccc2O1 | -51 | -64 | -3 | / | / | / | /
O=C(Cc1ccccc1)N1CC[C@@H]2[C@H]1c1cc(-c3ccc(F)cc3)ccc1N[C@@H]2CO | 20 | 34 | 61 | / | / | / | /
N#C[C@@H]1[C@H](c2ccc(C#CC3CCCC3)cc2)[C@@H](CO)N1C(=O)Nc1ccc(F)cc1 | -9 | 98* | -2 | 99* | 95 | 2 | 107*
CO[C@@H]1CN(C)C(=O)c2ccc(NC(=O)C3CCC3)cc2OC[C@@H](C)N(Cc2nccs2)C[C@@H]1C | / | -9 | / | / | / | / | /
C[C@@H]1CN([C@@H](C)CO)C(=O)c2cc(N(C)C)ccc2O[C@@H](C)CCCCO[C@H]1CN(C)S(=O)(=O)c1cn(C)cn1 | -3 | 2 | -3 | / | / | / | /
C/C=C/c1ccc(C2[C@@H]3CN(C(=O)Nc4ccccc4F)C[C@H]2N3)cc1 (stereo partly specified) | -15 | / | 5 | / | / | / | /
SMILES | Pf Dd2 inh | T cruzi growth-1 | C diff HTS | T cruzi growth-2 | T cruzi growth-3 | 3T3 cytotox | 3T3 cytotox 2
COc1ccc(S(=O)(=O)Nc2ccc3c(c2)C(=O)N([C@@H](C)CO)C[C@H](C)[C@@H](CN(C)C(=O)Nc2cccc4ccccc24)O3)cc1 | -45 | -60 | -16 | / | / | / | /
C[C@H](O)C#Cc1cnc2c(c1)C(=O)N([C@@H](C)CO)C[C@@H](C)[C@@H](CN(C)Cc1ccccn1)O2 | 31 | -29 | 2 | / | / | / | /
CC(C)CC#Cc1ccc2c(c1)O[C@@H](CN(C)Cc1ccccc1)[C@H](C)CN([C@H](C)CO)S2(=O)=O | 16 | 9 | / | / | / | / | /
O=C(Nc1cccc(F)c1)N1CCCCN2[C@H](C1)[C@H](c1ccc(-c3ccccc3F)cc1)[C@@H]2CO | 16 | 110* | 36 | 112* | 94 | 11 | 33*
C[C@@H]1CN([C@H](C)CO)C(=O)c2cc(NS(=O)(=O)c3ccc(Cl)cc3)ccc2O[C@@H](C)CCCCO[C@@H]1CN(C)Cc1ccc(C(F)(F)F)cc1 | -62 | 90 | 14 | / | / | / | /
COc1ccc(S(=O)(=O)N2CCCCN3[C@H](C2)[C@H](c2ccc(-c4cccnc4)cc2)[C@@H]3CO)cc1 | 30 | 104* | -4 | 87 | 16 | 13 | 22
C[C@@H]1CN([C@@H](C)CO)C(=O)c2cc(NS(=O)(=O)c3ccccc3)ccc2O[C@@H]1CN(C)Cc1ccc2c(c1)OCO2 | -2 | 102* | 2 | -31 | 11 | -5 | 18
COc1ccc(S(=O)(=O)N(C)C[C@@H]2OCCCC[C@H](C)Oc3ccc(NS(=O)(=O)c4ccc(C)cc4)cc3C(=O)N([C@@H](C)CO)C[C@H]2C)cc1 | -56 | 31 | -5 | / | / | / | /
Cc1noc(C)c1NC(=O)N(C)C[C@@H]1OCCCC[C@@H](C)Oc2ccc(NC(=O)c3ccccc3)cc2C(=O)N([C@@H](C)CO)C[C@H]1C | -39 | -12 | / | / | / | / | /
COCC(=O)N1C[C@H](C)[C@H](OC)CN(C)C(=O)c2ccc(NC(=O)c3cnccn3)cc2OC[C@H]1C | 12 | / | 0 | / | / | / | /
C[C@H]1CN([C@@H](C)CO)C(=O)c2cc(NS(=O)(=O)c3ccc(Cl)cc3)ccc2O[C@H]1CN(C)C(=O)Nc1ccc(C(F)(F)F)cc1 | 8 | -5 | / | / | / | / | /

Bioassay records deposited in PubChem BioAssay by Broad Institute.
